Source: the supplement of paper PMC10849652
About 8,800 targets were measured; listed, in parts, are those with a hit and a random draw of the rest. About 0.5% of all pairs of compound and target were hits.

How the values were obtained:
Experiment in all cases: log2 fold change, soluble protein after heating vs DMSO (PISA); higher = thermal stabilisation; K562 lysate, 10 uM; active = over 0.2 and 3.5 SD of the protein, either way, in both replicates (recomputed)
lapatinib = compound: CS(=O)(=O)CCNCc1ccc(-c2ccc3ncnc(Nc4ccc(OCc5cccc(F)c5)c(Cl)c4)c3c2)o1 [lapatinib]
Outline: (§1)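 K562 pellets were dounce-homogenised in PBS pH 7.4 with 1 mM MgCl2, and the crude extract at 1 mg/mL protein was treated with 10 μM compound for 30 min. Aliquots were heated for 3 min across 48°C-58°C, pooled, and brought to 0.5% NP-40 at 4°C; soluble protein was the supernatant after 21,000xg for 90 min. Soluble protein was quantified by TMTpro 16plex LC-MS/MS with channel sums equalised, and reported as log2 fold change in thermal stability against DMSO controls, with values from duplicates.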

pictilisib = compound: CS(=O)(=O)N1CCN(Cc2cc3nc(-c4cccc5[nH]ncc45)nc(N4CCOCC4)c3s2)CC1 [pictilisib]
Outline: as §1

crizotinib = compound: C[C@@H](Oc1cc(-c2cnn(C3CCNCC3)c2)cnc1N)c1c(Cl)ccc(F)c1Cl [crizotinib]
Outline: as §1

[1] = compound: C[C@H](C1=CC=C(C=C1)C(=O)NC2=C3C=CNC3=NC=C2)N
Outline: as §1

duvelisib = compound: C[C@H](Nc1ncnc2nc[nH]c12)c1cc2cccc(Cl)c2c(=O)n1-c1ccccc1 [duvelisib]
Outline: as §1

gandotinib = compound: Cc1cc(Nc2cc(CN3CCOCC3)c3nc(C)c(Cc4ccc(Cl)cc4F)n3n2)n[nH]1 [gandotinib]
Outline: as §1

tozasertib = compound: Cc1cc(Nc2cc(N3CCN(C)CC3)nc(Sc3ccc(NC(=O)C4CC4)cc3)n2)n[nH]1 [tozasertib]
Outline: as §1

doramapimod = compound: Cc1ccc(-n2nc(C(C)(C)C)cc2NC(=O)Nc2ccc(OCCN3CCOCC3)c3ccccc23)cc1 [doramapimod]
Outline: as §1

bafetinib = compound: Cc1ccc(NC(=O)c2ccc(CN3CC[C@H](N(C)C)C3)c(C(F)(F)F)c2)cc1Nc1nccc(-c2cncnc2)n1 [bafetinib]
Outline: as §1

[2] = compound: Cc1cccc(CC(=O)N2CCc3c2ccc(-c2cn(C)c4ncnc(N)c24)c3F)n1
Outline: as §1

Measured: log2 fold change

FBXO30 (UniProt Q8TB52)
inactive: lapatinib -0.015 | pictilisib -0.03 | crizotinib -0.013 | [1] 0.187 | duvelisib 0.024 | gandotinib -0.072 | tozasertib -0.021 | doramapimod 0.045 | bafetinib 0.032 | [2] -0.117

DUSP22 isoform 2 (UniProt Q9NRW4)
inactive: lapatinib 0.031 | pictilisib -0.082 | [1] -0.058 | duvelisib 0.038 | gandotinib 0.03 | bafetinib 0.018 | [2] 0.037

FAM76B (UniProt Q5HYJ3)
UniProt Q5HYJ3, sequence (Q5HYJ3 whole entry, looked up): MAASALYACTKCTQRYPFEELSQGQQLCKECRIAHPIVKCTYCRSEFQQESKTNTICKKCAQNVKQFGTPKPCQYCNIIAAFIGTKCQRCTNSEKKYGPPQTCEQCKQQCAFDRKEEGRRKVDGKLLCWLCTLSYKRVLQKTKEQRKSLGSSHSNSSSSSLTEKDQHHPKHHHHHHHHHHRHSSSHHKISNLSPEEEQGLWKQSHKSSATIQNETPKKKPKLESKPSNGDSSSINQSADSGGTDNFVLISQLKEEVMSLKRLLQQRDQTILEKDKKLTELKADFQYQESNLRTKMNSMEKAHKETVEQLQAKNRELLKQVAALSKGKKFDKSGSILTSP
inactive: lapatinib -0.049 | crizotinib 0.028 | [1] -0.19 | duvelisib -0.02 | gandotinib 0.023 | tozasertib -0.021 | doramapimod -0.016
active: [2] 0.269

FBRSL1, A0A3B3IRR3
inactive: pictilisib -0.064 | crizotinib 0.086 | [1] -0.114 | duvelisib 0.035 | gandotinib 0.032 | tozasertib -0.105 | doramapimod -0.161 | bafetinib -0.089 | [2] 0.146

GART (UniProt C9JZG2)
inactive: lapatinib -0.131 | pictilisib 0.019 | crizotinib -0.245 | [1] -0.371 | gandotinib 0.02 | tozasertib 0.037 | doramapimod 0.166 | bafetinib 0.026 | [2] 0.19

FAT1 (UniProt Q14517)
inactive: lapatinib -0.129 | crizotinib -0.109 | [1] 0.079 | gandotinib 0.027 | tozasertib -0.139 | doramapimod 0.475 | [2] 0.072

FMNL2 isoform 3 (UniProt Q96PY5)
UniProt Q96PY5, sequence (Q96PY5 whole entry, looked up): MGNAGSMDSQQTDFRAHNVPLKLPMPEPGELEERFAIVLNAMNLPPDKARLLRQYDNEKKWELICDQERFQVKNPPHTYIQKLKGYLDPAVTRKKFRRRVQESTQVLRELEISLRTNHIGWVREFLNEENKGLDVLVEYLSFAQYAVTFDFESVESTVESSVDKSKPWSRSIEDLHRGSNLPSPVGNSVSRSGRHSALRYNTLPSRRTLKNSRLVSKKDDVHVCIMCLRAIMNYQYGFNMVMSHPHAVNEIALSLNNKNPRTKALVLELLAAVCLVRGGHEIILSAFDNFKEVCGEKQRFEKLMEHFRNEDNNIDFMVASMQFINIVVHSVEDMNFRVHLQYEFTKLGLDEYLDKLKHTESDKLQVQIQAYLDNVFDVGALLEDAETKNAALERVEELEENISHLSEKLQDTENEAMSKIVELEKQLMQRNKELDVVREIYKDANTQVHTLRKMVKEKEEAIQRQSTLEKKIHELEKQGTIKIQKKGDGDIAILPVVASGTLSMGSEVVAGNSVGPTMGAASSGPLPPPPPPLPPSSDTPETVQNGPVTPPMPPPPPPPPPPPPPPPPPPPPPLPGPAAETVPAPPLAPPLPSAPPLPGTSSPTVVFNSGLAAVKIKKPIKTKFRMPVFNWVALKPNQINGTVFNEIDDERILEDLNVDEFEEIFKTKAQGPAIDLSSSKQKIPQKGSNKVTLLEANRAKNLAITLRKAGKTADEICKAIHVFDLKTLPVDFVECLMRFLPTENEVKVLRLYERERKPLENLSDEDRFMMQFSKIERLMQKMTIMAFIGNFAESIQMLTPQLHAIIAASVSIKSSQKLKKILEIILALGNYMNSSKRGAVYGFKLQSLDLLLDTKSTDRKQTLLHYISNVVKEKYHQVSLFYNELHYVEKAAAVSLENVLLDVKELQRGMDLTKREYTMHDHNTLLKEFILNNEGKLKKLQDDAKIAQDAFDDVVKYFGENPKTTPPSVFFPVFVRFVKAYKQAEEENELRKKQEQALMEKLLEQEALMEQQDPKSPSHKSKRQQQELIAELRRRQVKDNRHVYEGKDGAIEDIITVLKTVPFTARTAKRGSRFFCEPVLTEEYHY
inactive: lapatinib -0.077 | crizotinib -0.17 | duvelisib -0.085 | doramapimod 0.091

FOXJ2 (UniProt Q9P0K8)
UniProt Q9P0K8, sequence (Q9P0K8 whole entry, looked up): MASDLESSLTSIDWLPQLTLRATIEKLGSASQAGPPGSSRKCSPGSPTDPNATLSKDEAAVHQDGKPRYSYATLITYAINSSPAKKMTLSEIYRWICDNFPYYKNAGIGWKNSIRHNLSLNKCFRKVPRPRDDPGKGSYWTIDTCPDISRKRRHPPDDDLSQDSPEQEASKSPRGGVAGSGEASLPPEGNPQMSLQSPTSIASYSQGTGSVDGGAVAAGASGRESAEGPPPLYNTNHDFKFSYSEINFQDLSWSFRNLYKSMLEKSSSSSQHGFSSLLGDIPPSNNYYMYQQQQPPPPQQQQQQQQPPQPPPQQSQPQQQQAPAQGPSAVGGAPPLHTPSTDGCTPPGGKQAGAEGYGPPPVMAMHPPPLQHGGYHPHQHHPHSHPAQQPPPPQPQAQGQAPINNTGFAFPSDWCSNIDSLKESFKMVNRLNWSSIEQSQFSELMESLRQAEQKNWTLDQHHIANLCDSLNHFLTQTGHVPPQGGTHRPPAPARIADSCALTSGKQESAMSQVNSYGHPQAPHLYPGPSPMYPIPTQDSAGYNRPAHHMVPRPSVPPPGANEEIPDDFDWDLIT
inactive: pictilisib 0.043 | [1] -0.037 | duvelisib 0.039 | gandotinib 0.044 | tozasertib 0.127 | bafetinib -0.224 | [2] 0.056

DTL (UniProt Q9NZJ0)
inactive: pictilisib -0.026 | crizotinib -0.035 | [1] 0.059 | duvelisib 0.174 | gandotinib -0.053 | doramapimod 0.064 | bafetinib -0.099 | [2] 0.006

ELAVL4 (UniProt P26378)
inactive: lapatinib -0.017 | crizotinib -0.065 | [1] -0.064 | duvelisib 0.03 | gandotinib -0.034 | tozasertib 0.05 | doramapimod 0.035 | [2] -0.061

ETFRF1 (UniProt Q6IPR1)
UniProt Q6IPR1, sequence (Q6IPR1 whole entry, looked up): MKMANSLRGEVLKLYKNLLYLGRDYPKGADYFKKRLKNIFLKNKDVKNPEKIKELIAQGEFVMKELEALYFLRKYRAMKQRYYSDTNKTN
inactive: lapatinib 0.021 | pictilisib -0.01 | crizotinib -0.004 | [1] 0.112 | duvelisib -0.004 | gandotinib -0.087 | doramapimod -0.057 | bafetinib -0.039 | [2] -0.039

GCA (UniProt P28676)
inactive: lapatinib 0.016 | [1] -0.091 | gandotinib -0.073 | [2] 0.057

GC isoform 3 (UniProt P02774)
inactive: crizotinib 0.029 | [1] 0.173 | duvelisib 0.133 | gandotinib -0.025 | tozasertib -0.004 | doramapimod -0.081 | [2] -0.075

EIF3I (UniProt Q5TFK1)
inactive: lapatinib -0.063 | [1] 0.137 | gandotinib 0.052 | [2] 0.112

EPB41 isoform 4 (UniProt P11171)
inactive: lapatinib 0.014 | crizotinib -0.038 | [1] 0.012 | gandotinib -0.004 | doramapimod 0.046 | [2] -0.024

EID1 (UniProt Q9Y6B2)
UniProt Q9Y6B2, sequence (Q9Y6B2 whole entry, looked up): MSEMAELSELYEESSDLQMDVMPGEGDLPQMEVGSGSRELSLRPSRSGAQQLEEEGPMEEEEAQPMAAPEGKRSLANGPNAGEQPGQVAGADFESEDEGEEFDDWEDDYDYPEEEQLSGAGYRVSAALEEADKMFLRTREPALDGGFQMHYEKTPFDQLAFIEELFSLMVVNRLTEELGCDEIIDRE
active: duvelisib 0.604
inactive: [1] -0.02 | gandotinib 0.108 | tozasertib -0.043 | [2] 0.069

EPN2 (UniProt I3L356)
inactive: lapatinib 0.014 | pictilisib -0.054 | [1] -0.361 | gandotinib 0.081 | bafetinib 0.031 | [2] 0.146

FAM204A (UniProt Q9H8W3)
inactive: crizotinib -0.053 | [1] 0.412 | gandotinib 0.045 | doramapimod 0.154 | [2] -0.077

GAA (UniProt P10253)
inactive: lapatinib 0.083 | pictilisib 0.034 | crizotinib -0.098 | [1] -0.018 | gandotinib 0.04 | tozasertib -0.027 | doramapimod -0.099 | bafetinib 0.081 | [2] -0.04

ESRRB isoform 1 (UniProt O95718)
inactive: pictilisib 0.05 | [1] 0.438 | gandotinib -0.437 | bafetinib 0.028 | [2] -0.308

FAM53B (UniProt Q14153)
UniProt Q14153, sequence (Q14153 whole entry, looked up): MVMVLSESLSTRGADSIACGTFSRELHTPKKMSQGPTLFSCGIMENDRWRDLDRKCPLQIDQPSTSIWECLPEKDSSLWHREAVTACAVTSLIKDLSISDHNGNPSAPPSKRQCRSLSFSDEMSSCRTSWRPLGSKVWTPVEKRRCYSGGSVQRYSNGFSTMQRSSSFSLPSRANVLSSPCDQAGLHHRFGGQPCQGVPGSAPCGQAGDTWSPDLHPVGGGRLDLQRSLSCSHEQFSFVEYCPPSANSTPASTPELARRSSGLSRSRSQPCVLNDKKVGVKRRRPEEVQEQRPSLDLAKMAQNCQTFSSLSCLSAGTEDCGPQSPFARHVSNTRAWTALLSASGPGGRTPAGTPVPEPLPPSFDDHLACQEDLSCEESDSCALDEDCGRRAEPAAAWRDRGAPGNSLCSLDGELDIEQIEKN
inactive: pictilisib 0.02 | crizotinib -0.03 | [1] -0.032 | duvelisib 0.079 | gandotinib 0.037 | tozasertib 0.024 | doramapimod 0.169 | bafetinib -0.023 | [2] 0.083

FLT4 (UniProt P35916)
UniProt P35916, sequence (P35916 whole entry, looked up): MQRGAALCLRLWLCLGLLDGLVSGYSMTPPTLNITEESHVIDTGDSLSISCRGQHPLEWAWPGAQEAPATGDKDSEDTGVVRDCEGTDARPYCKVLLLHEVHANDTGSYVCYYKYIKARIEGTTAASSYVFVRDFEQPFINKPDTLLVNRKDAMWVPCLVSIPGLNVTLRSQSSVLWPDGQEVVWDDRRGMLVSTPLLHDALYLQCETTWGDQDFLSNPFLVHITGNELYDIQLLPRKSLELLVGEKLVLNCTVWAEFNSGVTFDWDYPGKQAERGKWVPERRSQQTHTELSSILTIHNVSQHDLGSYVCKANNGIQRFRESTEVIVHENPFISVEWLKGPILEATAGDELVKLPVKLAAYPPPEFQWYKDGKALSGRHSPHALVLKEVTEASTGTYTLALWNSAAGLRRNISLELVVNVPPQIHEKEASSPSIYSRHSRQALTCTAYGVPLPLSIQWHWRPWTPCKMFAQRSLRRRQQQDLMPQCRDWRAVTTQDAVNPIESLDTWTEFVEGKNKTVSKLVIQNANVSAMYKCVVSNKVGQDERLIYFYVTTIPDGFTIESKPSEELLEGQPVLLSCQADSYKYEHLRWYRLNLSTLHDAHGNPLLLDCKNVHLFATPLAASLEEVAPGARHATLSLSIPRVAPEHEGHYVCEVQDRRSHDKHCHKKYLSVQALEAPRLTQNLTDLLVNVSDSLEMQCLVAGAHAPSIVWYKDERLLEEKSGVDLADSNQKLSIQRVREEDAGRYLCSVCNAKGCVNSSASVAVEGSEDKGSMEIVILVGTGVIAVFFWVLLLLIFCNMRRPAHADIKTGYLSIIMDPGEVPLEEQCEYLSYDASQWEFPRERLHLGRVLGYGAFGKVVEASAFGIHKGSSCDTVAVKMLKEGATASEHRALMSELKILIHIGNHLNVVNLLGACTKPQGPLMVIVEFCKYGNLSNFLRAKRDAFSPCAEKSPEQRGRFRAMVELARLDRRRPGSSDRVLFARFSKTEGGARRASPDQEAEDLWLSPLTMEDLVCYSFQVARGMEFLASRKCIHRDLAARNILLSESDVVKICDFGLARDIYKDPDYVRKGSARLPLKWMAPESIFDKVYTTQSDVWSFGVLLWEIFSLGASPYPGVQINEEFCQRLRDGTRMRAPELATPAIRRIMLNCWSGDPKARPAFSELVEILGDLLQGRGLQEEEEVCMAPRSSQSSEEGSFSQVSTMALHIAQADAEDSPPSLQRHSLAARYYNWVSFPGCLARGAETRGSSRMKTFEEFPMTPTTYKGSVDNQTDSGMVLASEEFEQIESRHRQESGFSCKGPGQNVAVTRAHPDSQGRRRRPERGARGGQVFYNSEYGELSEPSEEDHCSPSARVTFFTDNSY
inactive: lapatinib -0.007 | pictilisib 0.057 | [1] -0.173 | duvelisib 0.026 | gandotinib 0.019 | tozasertib -0.056 | bafetinib -0.035 | [2] -0.041

EWSR1 (UniProt H7BY36)
inactive: pictilisib 0.071 | crizotinib -0.042 | [1] 0.07 | duvelisib -0.011 | gandotinib -0.167 | tozasertib 0.01 | doramapimod -0.066 | bafetinib 0.293 | [2] 0.019

ERG28 (UniProt Q9UKR5)
UniProt Q9UKR5, sequence (Q9UKR5 whole entry, looked up): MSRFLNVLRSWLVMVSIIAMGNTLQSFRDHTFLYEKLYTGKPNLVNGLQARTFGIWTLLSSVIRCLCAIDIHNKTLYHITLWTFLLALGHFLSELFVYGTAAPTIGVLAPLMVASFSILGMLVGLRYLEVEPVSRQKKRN
active: [1] 0.593
inactive: lapatinib 0.008 | pictilisib 0.049 | duvelisib 0.014 | gandotinib -0.349 | tozasertib -0.11 | bafetinib 0.041 | [2] -0.392

EIF2B4 (UniProt Q9UI10)
active: tozasertib -0.314
inactive: lapatinib -0.003 | pictilisib 0.038 | crizotinib -0.057 | duvelisib -0.032 | doramapimod -0.019 | bafetinib -0.04

GAPVD1 (UniProt Q14C86)
inactive: lapatinib 0.03 | pictilisib -0.138 | bafetinib 0.014

FOXL2 (UniProt P58012)
active: bafetinib -0.703
inactive: lapatinib -0.25 | pictilisib 0.091 | duvelisib 0.094 | tozasertib -0.092

EXO5 (UniProt Q9H790)
active: pictilisib -0.43
inactive: crizotinib -0.113 | doramapimod 0.061 | bafetinib -0.261

DST isoform 3 (UniProt Q03001)
inactive: pictilisib 0.049 | gandotinib -0.243 | tozasertib -0.056 | bafetinib -0.118 | [2] -0.224
active: [1] 1.39

EIF2AK3 (UniProt Q9NZJ5)
active: [2] 1.48
inactive: lapatinib 0.3 | [1] -0.051 | duvelisib -0.122 | gandotinib -0.212

EPB41, A0A2R8Y783
inactive: lapatinib -0.063 | pictilisib 0.04 | [1] 0.121 | duvelisib -0.089 | gandotinib -0.066 | tozasertib 0.061 | bafetinib 0.04 | [2] -0.006

FBXO45 (UniProt P0C2W1)
inactive: lapatinib -0.067 | pictilisib -0.034 | crizotinib -0.123 | [1] -0.081 | gandotinib -0.031 | tozasertib 0.115 | doramapimod 0.017 | bafetinib -0.272 | [2] 0.091

FAM111A (UniProt Q96PZ2)
inactive: lapatinib 0.223 | crizotinib -0.01 | duvelisib 0.03 | tozasertib -0.02 | doramapimod -0.163

FNDC3A (UniProt Q9Y2H6)
inactive: crizotinib 0.036 | gandotinib 0.42 | doramapimod 0.143 | [2] 0.126
active: [1] -0.808

FTSJ1 isoform 2 (UniProt Q9UET6)
inactive: lapatinib 0.013 | [1] -0.129 | gandotinib 0.077 | tozasertib -0.175 | [2] 0.079

DYRK1A isoform 2 (UniProt Q13627)
inactive: pictilisib -0.166 | crizotinib -0.071 | [1] -0.171 | gandotinib 0.014 | doramapimod 0.092 | bafetinib 0.145 | [2] 0.034

FAT2 (UniProt Q9NYQ8)
inactive: lapatinib -0.027 | pictilisib -0.015 | crizotinib -0.512 | [1] -0.366 | gandotinib 0.182 | tozasertib 0.055 | doramapimod -0.094 | bafetinib -0.244 | [2] 0.407

EVI5L isoform 2 (UniProt Q96CN4)
UniProt Q96CN4, sequence (Q96CN4 whole entry, looked up): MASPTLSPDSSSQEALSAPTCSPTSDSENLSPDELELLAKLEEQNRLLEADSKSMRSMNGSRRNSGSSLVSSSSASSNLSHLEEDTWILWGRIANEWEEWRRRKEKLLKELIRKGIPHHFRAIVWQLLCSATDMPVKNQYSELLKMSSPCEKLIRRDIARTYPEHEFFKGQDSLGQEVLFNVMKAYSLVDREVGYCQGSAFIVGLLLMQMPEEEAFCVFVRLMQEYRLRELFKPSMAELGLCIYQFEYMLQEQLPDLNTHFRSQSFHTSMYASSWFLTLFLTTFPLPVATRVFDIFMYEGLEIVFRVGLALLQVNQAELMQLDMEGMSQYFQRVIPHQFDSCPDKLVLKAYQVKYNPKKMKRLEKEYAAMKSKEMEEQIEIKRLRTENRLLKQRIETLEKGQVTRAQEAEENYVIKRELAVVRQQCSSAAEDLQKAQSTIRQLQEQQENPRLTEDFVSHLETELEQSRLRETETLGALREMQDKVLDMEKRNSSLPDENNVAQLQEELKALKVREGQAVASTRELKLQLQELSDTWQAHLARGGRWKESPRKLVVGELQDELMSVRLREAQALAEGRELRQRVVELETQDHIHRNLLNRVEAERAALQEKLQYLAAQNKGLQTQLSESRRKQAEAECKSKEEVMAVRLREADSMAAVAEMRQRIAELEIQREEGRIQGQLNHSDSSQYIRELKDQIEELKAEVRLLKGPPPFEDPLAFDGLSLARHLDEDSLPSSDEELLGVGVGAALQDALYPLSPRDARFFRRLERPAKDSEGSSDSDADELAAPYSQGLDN
inactive: [1] 0.022 | gandotinib 0.062 | [2] 0.049
